Data: PubChem BioAssay AID1159580 (chemical genetic matrix, 2015)
“And” between values parts separate entries of the source, which are not always exact repeats. Identical values can stand only once. Screen size: about 5,500 compounds; about 2,000 (36%) were called active. Another 18% or so got no clear call; they are omitted. Rule as the data show it: active = normalized growth mostly below about 0.91 (no sharp cut-off); inconclusive = no clear call, values can overlap the other calls; inactive = mostly above about 0.92. The list shows a part of the results.

Test: chemical genetic growth profiling, strain panel (AID 1159580);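 also: tested at 20 µM; growth read once vehicle control cultures reached saturation at 30 °C; 1 = growth at the plate median or of vehicle wells; lower values mean less growth of the strain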
Settings: S. cerevisiae deletion strains, growth OD

Measured: normalized growth

CC(=O)O[C@H]1C[C@H](O[C@H]2[C@@H](O)C[C@H](O[C@H]3[C@@H](O)C[C@H](O[C@H]4CC[C@@]5(C)C(CCC6C5C[C@@H](O)[C@]5(C)[C@@H](C7=CC(=O)OC7)CC[C@]65O)C4)O[C@@H]3C)O[C@@H]2C)O[C@H](C)[C@H]1O[C@@H]1O[C@H](CO)[C@@H](O)[C@H](O)[C@H]1O (stereo not given in full)
inactive: locus YAL021C, strain ccr4, hits give low values 1 | locus YAL026C, strain drs2, hits give low values 0.996 | locus YAL030W, strain snc1, hits give low values 1 | locus YBL061C, strain skt5, hits give low values 0.991 | locus YBR009C, strain hhf1, hits give low values 0.995 | locus YBR021W, strain FUR4, hits give low values 1.02 | locus YBR023C, strain chs3, hits give low values 0.999 | locus YBR171W, strain sec66, hits give low values 0.995 | locus YBR229C, strain ROT2, hits give low values 1.01 | locus YBR231C, strain swc5, hits give low values 0.987 | locus YBR279W, strain paf1, hits give low values 0.996 | locus YCL011C, strain gbp2, hits give low values 1 | locus YCL016C, strain dcc1, hits give low values 0.996 | locus YCL029C, strain bik1, hits give low values 0.985 | locus YCL061C, strain MRC1, hits give low values 0.999 | locus YCL069W, strain vba3, hits give low values 0.993 | locus YCR088W, strain abp1, hits give low values 0.989 | locus YDL005C, strain med2, hits give low values 0.996 | locus YDL035C, strain GPR1, hits give low values 1.03 | locus YDL040C, strain nat1, hits give low values 0.994 | locus YDL074C, strain BRE1, hits give low values 1.02 | locus YDL101C, strain DUN1, hits give low values 1.02 | locus YDL134C, strain PPH21, hits give low values 1.02 | locus YDL185W, strain tfp1, hits give low values 1 | locus YDL192W, strain arf1, hits give low values 1.01 | locus YDR001C, strain nth1, hits give low values 0.994 | locus YDR069C, strain doa4, hits give low values 0.988 | locus YDR101C, strain arx1, hits give low values 0.983 | locus YDR137W, strain rgp1, hits give low values 0.997 | locus YDR150W, strain NUM1, hits give low values 1.01 | locus YDR159W, strain sac3, hits give low values 0.981 | locus YDR162C, strain NBP2, hits give low values 1.02 | locus YDR195W, strain ref2 0.961 | locus YDR297W, strain sur2, hits give low values 0.994 | locus YDR318W, strain mcm21, hits give low values 0.989 | locus YDR334W, strain swr1, hits give low values 0.999 | locus YDR335W, strain msn5, hits give low values 1 | locus YDR388W, hits give low values 0.989 | locus YDR392W, strain spt3, hits give low values 0.979 | locus YDR502C, strain sam2, hits give low values 1.01 | locus YEL003W, strain gim4, hits give low values 0.995 | locus YEL037C, strain rad23, hits give low values 0.999 | locus YEL061C, strain CIN8 (second series), hits give low values 0.99 | locus YEL061C, strain CIN8, hits give low values 1.01 | locus YER015W, strain faa2, hits give low values 0.994 | locus YER016W, strain bim1, hits give low values 0.993 | locus YER110C, hits give low values 0.984 | locus YER111C, strain swi4, hits give low values 0.997 | locus YER155C, strain BEM2 (second series), hits give low values 1.01 | locus YER155C, strain BEM2, hits give low values 1 | locus YER167W, strain BCK2, hits give low values 1.01 | locus YFR010W, strain ubp6, hits give low values 0.994 | locus YGL078C, strain dbp3, hits give low values 1.01 | locus YGL086W, strain mad1, hits give low values 0.998 | locus YGL167C, strain pmr1, hits give low values 1 | locus YGL173C, strain kem1, hits give low values 1 | locus YGL227W, strain vid30, hits give low values 0.987 | locus YGL240W, strain doc1, hits give low values 0.995 | locus YGL248W, strain PDE1, hits give low values 1.01 | locus YGL253W, strain hxk2, hits give low values 0.997 | locus YGR078C, strain PAC10, hits give low values 1 | locus YGR135W, strain pre9, hits give low values 1.01 | locus YGR229C, strain SMI1, hits give low values 1.02 | locus YGR252W, strain gcn5, hits give low values 1.17 | locus YHR013C, strain ard1, hits give low values 0.969 | locus YHR027C, strain rpn1, hits give low values 0.999 | locus YHR030C, strain SLT2, hits give low values 1 and 0.975 | locus YHR079C, strain IRE1, hits give low values 0.966 | locus YHR094C, strain hxt1, hits give low values 0.973 | locus YHR129C, strain ARP1, hits give low values 1.01 | locus YHR142W, strain chs7, hits give low values 0.996 | locus YHR200W, strain rpn10, hits give low values 1 | locus YIL066C, strain RNR3, hits give low values 1.01 | locus YIL073C, strain SPO22, hits give low values 1.08 | locus YIL125W, strain kgd1, hits give low values 1 | locus YIR030C, strain dcg1, hits give low values 0.988 | locus YJL092W, strain hpr5, hits give low values 1 | locus YJL095W, strain BCK1 (second series), hits give low values 0.998 | locus YJL095W, strain BCK1, hits give low values 1 and 0.977 | locus YJL115W, strain asf1, hits give low values 0.996 | locus YJL129C, strain trk1, hits give low values 0.998 | locus YJL134W, strain LCB3, hits give low values 1.01 | locus YJL154C, strain vps35, hits give low values 0.993 | locus YJL164C, strain tpk1, hits give low values 1.01 | locus YJL166W, strain qcr8, hits give low values 1 | locus YJL168C, strain set2, hits give low values 0.982 | locus YJL187C, strain SWE1 (second series), hits give low values 1.01 | locus YJL187C, strain SWE1, hits give low values 0.995 | locus YJR043C, strain POL32, hits give low values 0.999 | locus YJR066W, strain TOR1, hits give low values 0.933
